From the supplement of paper PMC4022240
± gives the standard deviation.

T1: HaloTag-ATRX ADD domain (163-292)
T1 chain: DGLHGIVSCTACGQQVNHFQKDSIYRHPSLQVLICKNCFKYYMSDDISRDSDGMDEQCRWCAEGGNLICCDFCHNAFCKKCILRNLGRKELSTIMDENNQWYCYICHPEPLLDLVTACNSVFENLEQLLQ


Molecular target: T1, HaloTag-ATRX ADD domain (163-292)
Assay: peptide microarray binding signal (635 nm), min-max normalized on array (fraction of array maximum); higher = stronger binding
Conditions: peptide region: Unmod H1 variant; binder concentration: 50 nM
How it was run: (§1)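 For each library, binding signal was taken as the triplicate-spot mean intensity and then min-max scaled. Spots of histone 13-mer peptide–cellulose conjugates on nitrocellulose, printed in triplicate with a Cy3 tracer, were probed for 1 h at 4°C with either biotin-labelled HaloTag reader fusions (10 nM to 1 μM) and streptavidin-Alexa Fluor 647 or rabbit histone antibodies (1:10,000 to 1:2,000) and anti-rabbit Alexa 647. Readout at 635 nm came from an Axon GenePix 4000B.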

| Binder | peptide microarray binding signal |
| --- | --- |
| AKKPAGAAKKPKK [Unmod H1 variant A K K P A G A A K K P K K] | 0.00931 ± 0.00023 |
| KAKKAGAAKAKKP [Unmod H1 variant K A K K A G A A K A K K P] | 0.01282 ± 3.1e-05 |
| PPVSELITKAVAA [Unmod H1 variant P P V S E L I T K A V A A] | 0.0304 ± 0.017 |
| TLVQTKGTGASGS [Unmod H1 variant T L V Q T K G T G A S G S] | 0.0308 ± 0.012 |
| ASGSFKLNKKAAS [Unmod H1 variant A S G S F K L N K K A A S] | 0.0207 ± 0.0013 |
| KAASGEAKPKAKK [Unmod H1 variant K A A S G E A K P K A K K] | 0.0252 ± 0.0022 |
| TKPKTAKPKKAAP [Unmod H1 variant T K P K T A K P K K A A P] | 0.0172 ± 0.00023 |
| KPKKATGAATPKK [Unmod H1 variant K P K K A T G A A T P K K] | 0.00674 ± 0.0014 |
| GVSLAALKKALAA [Unmod H1 variant G V S L A A L K K A L A A] | 0.0641 ± 0.057 |
| ALAAAGYDVEKNN [Unmod H1 variant A L A A A G Y D V E K N N] | 0.021 ± 0.00023 |

Same assay, conditions: peptide region: Unmod H1 variant; binder concentration: 500 nM

| Binder | peptide microarray binding signal |
| --- | --- |
| AKKPAGAAKKPKK [Unmod H1 variant A K K P A G A A K K P K K] | 0.00786 ± 0.00022 |
| KAKKAGAAKAKKP [Unmod H1 variant K A K K A G A A K A K K P] | 0.0114 ± 0.00065 |
| PPVSELITKAVAA [Unmod H1 variant P P V S E L I T K A V A A] | 0.00833 ± 0.00045 |
| TLVQTKGTGASGS [Unmod H1 variant T L V Q T K G T G A S G S] | 0.0171 ± 0.0029 |
| ASGSFKLNKKAAS [Unmod H1 variant A S G S F K L N K K A A S] | 0.00791 ± 0.00049 |
| KAASGEAKPKAKK [Unmod H1 variant K A A S G E A K P K A K K] | 0.0245 ± 0.0017 |
| TKPKTAKPKKAAP [Unmod H1 variant T K P K T A K P K K A A P] | 0.0103 ± 0.00048 |
| KPKKATGAATPKK [Unmod H1 variant K P K K A T G A A T P K K] | 0.00957 ± 0.00063 |
| GVSLAALKKALAA [Unmod H1 variant G V S L A A L K K A L A A] | 0.0257 ± 0.0036 |
| ALAAAGYDVEKNN [Unmod H1 variant A L A A A G Y D V E K N N] | 0.0215 ± 0.001 |

These binders were tested against HaloTag-ING2 PHD (mouse Ing2 200-280) in the same assay as above. Conditions: peptide region: Unmod H1 variant; binder concentration: 10 nM.
How it was run: as §1

| Binder | peptide microarray binding signal |
| --- | --- |
| AKKPAGAAKKPKK [Unmod H1 variant A K K P A G A A K K P K K] | 0.003103 ± 3e-05 |
| KAKKAGAAKAKKP [Unmod H1 variant K A K K A G A A K A K K P] | 0.00424 ± 5.8e-05 |
| PPVSELITKAVAA [Unmod H1 variant P P V S E L I T K A V A A] | 0.00382 ± 0.00018 |
| TLVQTKGTGASGS [Unmod H1 variant T L V Q T K G T G A S G S] | 0.00734 ± 0.00017 |
| ASGSFKLNKKAAS [Unmod H1 variant A S G S F K L N K K A A S] | 0.00233 ± 5.8e-05 |
| KAASGEAKPKAKK [Unmod H1 variant K A A S G E A K P K A K K] | 0.007579 ± 5.8e-05 |
| TKPKTAKPKKAAP [Unmod H1 variant T K P K T A K P K K A A P] | 0.00173 ± 2.1e-05 |
| KPKKATGAATPKK [Unmod H1 variant K P K K A T G A A T P K K] | 0.003939 ± 2.1e-05 |
| GVSLAALKKALAA [Unmod H1 variant G V S L A A L K K A L A A] | 0.00621 ± 0.00023 |
| ALAAAGYDVEKNN [Unmod H1 variant A L A A A G Y D V E K N N] | 0.00991 ± 0.00043 |

Same assay, conditions: peptide region: Unmod H1 variant; binder concentration: 100 nM

| Binder | peptide microarray binding signal |
| --- | --- |
| AKKPAGAAKKPKK [Unmod H1 variant A K K P A G A A K K P K K] | 0.00765 ± 0.00058 |
| KAKKAGAAKAKKP [Unmod H1 variant K A K K A G A A K A K K P] | 0.00935 ± 0.00021 |
| PPVSELITKAVAA [Unmod H1 variant P P V S E L I T K A V A A] | 0.00397 ± 0.00022 |
| TLVQTKGTGASGS [Unmod H1 variant T L V Q T K G T G A S G S] | 0.0165 ± 0.00046 |
| ASGSFKLNKKAAS [Unmod H1 variant A S G S F K L N K K A A S] | 0.00425 ± 7.2e-05 |
| KAASGEAKPKAKK [Unmod H1 variant K A A S G E A K P K A K K] | 0.0113 ± 0.0012 |
| TKPKTAKPKKAAP [Unmod H1 variant T K P K T A K P K K A A P] | 0.00567 ± 0.00041 |
| KPKKATGAATPKK [Unmod H1 variant K P K K A T G A A T P K K] | 0.00893 ± 0.00084 |
| GVSLAALKKALAA [Unmod H1 variant G V S L A A L K K A L A A] | 0.0162 ± 0.0004 |
| ALAAAGYDVEKNN [Unmod H1 variant A L A A A G Y D V E K N N] | 0.0252 ± 0.0029 |

These binders were tested against anti-H3K4me3 antibody ab8580 in the same assay as above. Conditions: peptide region: Unmod H1 variant; binder concentration: 1:2,000 dilution.
How it was run: as §1

| Binder | peptide microarray binding signal |
| --- | --- |
| AKKPAGAAKKPKK [Unmod H1 variant A K K P A G A A K K P K K] | 0.0006041 ± 5.8e-06 |
| KAKKAGAAKAKKP [Unmod H1 variant K A K K A G A A K A K K P] | 0.000906 ± 2.4e-05 |
| PPVSELITKAVAA [Unmod H1 variant P P V S E L I T K A V A A] | 0.00296 ± 0.001 |
| TLVQTKGTGASGS [Unmod H1 variant T L V Q T K G T G A S G S] | 0.00255 ± 9.7e-05 |
| ASGSFKLNKKAAS [Unmod H1 variant A S G S F K L N K K A A S] | 0.00132 ± 0.0003 |
| KAASGEAKPKAKK [Unmod H1 variant K A A S G E A K P K A K K] | 0.000831 ± 4.9e-05 |
| TKPKTAKPKKAAP [Unmod H1 variant T K P K T A K P K K A A P] | 0.00108 ± 6.8e-05 |
| KPKKATGAATPKK [Unmod H1 variant K P K K A T G A A T P K K] | 0.000925 ± 2.1e-05 |
| GVSLAALKKALAA [Unmod H1 variant G V S L A A L K K A L A A] | 0.00157 ± 0.00018 |
| ALAAAGYDVEKNN [Unmod H1 variant A L A A A G Y D V E K N N] | 0.0067 ± 0.0027 |

Same assay, conditions: peptide region: Unmod H1 variant; binder concentration: 1:10,000 dilution

| Binder | peptide microarray binding signal |
| --- | --- |
| AKKPAGAAKKPKK [Unmod H1 variant A K K P A G A A K K P K K] | 0.00217 ± 0.0002 |
| KAKKAGAAKAKKP [Unmod H1 variant K A K K A G A A K A K K P] | 0.00148 ± 2.9e-05 |
| PPVSELITKAVAA [Unmod H1 variant P P V S E L I T K A V A A] | 0.0028 ± 0.00019 |
| TLVQTKGTGASGS [Unmod H1 variant T L V Q T K G T G A S G S] | 0.00388 ± 0.00013 |
| ASGSFKLNKKAAS [Unmod H1 variant A S G S F K L N K K A A S] | 0.000913 ± 1.6e-05 |
| KAASGEAKPKAKK [Unmod H1 variant K A A S G E A K P K A K K] | 0.00171 ± 4.3e-05 |
| TKPKTAKPKKAAP [Unmod H1 variant T K P K T A K P K K A A P] | 0.00097 ± 9.9e-06 |
| KPKKATGAATPKK [Unmod H1 variant K P K K A T G A A T P K K] | 0.00171 ± 5.9e-05 |
| GVSLAALKKALAA [Unmod H1 variant G V S L A A L K K A L A A] | 0.00262 |
| ALAAAGYDVEKNN [Unmod H1 variant A L A A A G Y D V E K N N] | 0.00702 ± 0.00034 |

The binders below were run against anti-H3K9me3 antibody ab8898 in the same assay as above. Conditions: peptide region: Unmod H1 variant; binder concentration: 1:2,000 dilution.
How it was run: as §1

| Binder | peptide microarray binding signal |
| --- | --- |
| AKKPAGAAKKPKK [Unmod H1 variant A K K P A G A A K K P K K] | 0.000423 ± 8.2e-06 |
| KAKKAGAAKAKKP [Unmod H1 variant K A K K A G A A K A K K P] | 0.000423 ± 8.2e-06 |
| PPVSELITKAVAA [Unmod H1 variant P P V S E L I T K A V A A] | 0.00106 ± 4.4e-05 |
| TLVQTKGTGASGS [Unmod H1 variant T L V Q T K G T G A S G S] | 0.0019 ± 0.00012 |
| ASGSFKLNKKAAS [Unmod H1 variant A S G S F K L N K K A A S] | 0.000257 ± 2.7e-06 |
| KAASGEAKPKAKK [Unmod H1 variant K A A S G E A K P K A K K] | 0.000483 ± 1.7e-05 |
| TKPKTAKPKKAAP [Unmod H1 variant T K P K T A K P K K A A P] | 0.000227 ± 4.1e-06 |
| KPKKATGAATPKK [Unmod H1 variant K P K K A T G A A T P K K] | 0.000408 ± 1.2e-05 |
| GVSLAALKKALAA [Unmod H1 variant G V S L A A L K K A L A A] | 0.00131 ± 4.4e-05 |
| ALAAAGYDVEKNN [Unmod H1 variant A L A A A G Y D V E K N N] | 0.00281 ± 0.0003 |

Same assay, conditions: peptide region: Unmod H1 variant; binder concentration: 1:10,000 dilution

| Binder | peptide microarray binding signal |
| --- | --- |
| AKKPAGAAKKPKK [Unmod H1 variant A K K P A G A A K K P K K] | 0.00104 ± 1.1e-05 |
| KAKKAGAAKAKKP [Unmod H1 variant K A K K A G A A K A K K P] | 0.00075 ± 7.9e-06 |
| PPVSELITKAVAA [Unmod H1 variant P P V S E L I T K A V A A] | 0.00144 ± 5.7e-05 |
| TLVQTKGTGASGS [Unmod H1 variant T L V Q T K G T G A S G S] | 0.00231 ± 7.5e-05 |
| ASGSFKLNKKAAS [Unmod H1 variant A S G S F K L N K K A A S] | 0.00075 ± 1.6e-05 |
| KAASGEAKPKAKK [Unmod H1 variant K A A S G E A K P K A K K] | 0.001211 ± 1.2e-05 |
| TKPKTAKPKKAAP [Unmod H1 variant T K P K T A K P K K A A P] | 0.000577 ± 6.2e-06 |
| KPKKATGAATPKK [Unmod H1 variant K P K K A T G A A T P K K] | 0.00121 ± 2.4e-05 |
| GVSLAALKKALAA [Unmod H1 variant G V S L A A L K K A L A A] | 0.00161 ± 3.1e-05 |
| ALAAAGYDVEKNN [Unmod H1 variant A L A A A G Y D V E K N N] | 0.00357 ± 0.00017 |
